# Rows were chosen to be rich in hits. Some 2.9% of all compounds tested hit in one or more screens of this group.
# Peg3 prom inh-1 – reduces Peg3 promoter-driven luciferase expression in HeLa; hit rate 1.7% among 360,000; inhibition, % at 20 µM; HeLa PEG-Prom luciferase reporter, luminescence, overnight;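 active means inhibition of at least 50% at 20 µM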
# HIF-2a inh – inhibitors of HIF-2a. 786-0 RCC cells HIF-2a reporter, luciferase luminescence, overnight. inhibition, % at 18.8 µM. hit rate 0.72% among 360,000;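 active means inhibition of the luminescence signal of 40% or more relative to plate controls, in a single-dose primary screen at 18.75 µM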
# KKLEB cytotox – CF airway cell cytotoxicity counter-screen. hit rate 0.36% among 360,000. activity change (cytotoxicity), % at 5 µM. KKLEB CF airway cells viability, ATPlite luminescence, overnight; active compounds read low; cells stimulated with P. aeruginosa culture filtrate;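 active means corrected activity change at or below -50% at 5 µM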
# EBV LMP1 NFkB – Epstein-Barr LMP1 NF-kappaB reporter inhibition; LMP1-induced NF-kappaB luciferase reporter cells, luminescence; inhibition, % at 12.5 µM; hit rate 0.69% among 350,000; in the data active means inhibition above about 41%;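 further: 0% = neutral control wells and 100% = reference inhibitor control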
# CF NFkB block – cystic fibrosis NF-kB activation inhibition. AID 588850. hit rate 0.86% among 360,000. inhibition, % at 5 µM. KKLEB NF-kB-GFP reporter, PAF-induced, GFP fluorescence overnight;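 active means at least 50% inhibition at 5 µM, scaled per plate between neutral and stimulator controls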;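 further: PAF is a Pseudomonas aeruginosa culture filtrate used as stimulus; plate controls were PAF-stimulated DMSO wells for no effect and unstimulated DMSO wells for full effect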
# Shn3 inh set2 – Schnurri-3 reporter inhibition in Clone20 osteoblasts; Clone20 osteoblast Shn3 3'UTR firefly luciferase, 24 h; inhibition, % at 12.5 µM; hit rate 0.52% among 360,000; AID 588674;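 active means mean inhibition of at least 75% with every replicate also reaching 75%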;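 further: 0% = median of neutral control wells and 100% = pilot-screen positive control compound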
# Peg3 prom inh-2 – confirmation of Peg3 promoter inhibitors. shares compounds with Peg3 prom inh-1. inhibition, % at 20 µM. HeLa PEG-Prom luciferase reporter, luminescence, overnight. hit rate 84% among 1,300. AID 602417;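 active means at 20 µM dose, 40% or more inhibition averaged across four replicates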
# An asterisk follows results filed as active; ? = inconclusive; nt = no result shown.
SMILES,Peg3 prom inh-1,HIF-2a inh,KKLEB cytotox,EBV LMP1 NFkB,CF NFkB block,Shn3 inh set2,Peg3 prom inh-2
CCN1C[C@@H]2[C@@H]3C(=O)N(Cc4ccccc4)C(=O)[C@@H]3[C@](CC)(C1=O)N2C(=O)c1ccc(Cl)c(Cl)c1,5.6,14.2,-9.2,0.1,1.7,1.6,nt
O=c1[nH]nc2c3ccccc3occ1-2,nt,0.1,nt,nt,nt,nt,nt
O=C(NCCCO)c1c(O)c2cccc3c2n(c1=O)CCC3,-0.7,-13.1,-1.3,0.2,6.4,-18.3,nt
COc1ccc(-c2ccc(-c3nc4c(c(=O)[nH]c(=O)n4Cc4ccccc4)n3C)o2)c([N+](=O)[O-])c1,57.0*,2.9,-36.9,0.8,21.3,-0.8,15.6
O=C(c1ccccc1)N1CCN(c2cc(Cl)nc3cc(-c4cccc(Cl)c4)nn23)CC1,11.2,-17.6,2.6,7.5,-35.8,0.6,nt
CN(C)c1ccc(/C=C/c2nc3ccccc3s2)cc1,102.1*,61.6*,-83.1*,25.1,-31.1,84.7,66.6*
COc1ccc(CN(C)C(=O)c2cc(-c3ccccc3)nc3ccc(C)cc23)c(OC)c1OC,58.8*,-4.5,-12.3,5.0,22.6,9.1,59.5*
CN1C(=O)N(C)c2ccc(Br)c3cccc1c23,-2.4,9.4,7.7,1.0,5.1,1.1,nt
Cc1cc(NC(c2ccc(Cl)cc2)c2ccc3cccnc3c2O)no1 (stereo unspecified),52.8*,14.3,-0.2,69.6*,-12.2,88.7*,63.2*
COc1ccc(-n2nnnc2SCC(=O)Nc2nc3c(s2)CCCC3)cc1,-2.3,-2.8,-16.4,-4.1,3.6,18.1,nt
CCCC(=O)NC(c1ccc(C(C)C)cc1)c1ccc2cccnc2c1O (stereo unspecified),66.7*,18.3,-4.9,61.9*,-6.4,90.9*,70.0*
O=C(NCc1ccccn1)c1nc(Cn2ccc([N+](=O)[O-])n2)no1,-8.8,10.3,-11.5,-5.1,-15.0,6.2,nt
CCc1ccn2cc(-c3ccc4c(c3)OCO4)nc2c1,83.5*,60.3*,-75.7*,72.1*,-16.2,80.6,71.8*
CCCCCc1cc(=O)oc2c(C(CCN3CCN(c4ccccc4)CC3)c3ccc4c(c3)OCO4)c(OC)cc(OC)c12 (stereo unspecified),-2.3,9.1,-15.7,-8.7,28.4,37.5,nt
CCCCNC(=O)C1(C)CCN1Cc1cccc2c(OC)cc(C(=O)OCC)cc12 (stereo unspecified),57.4*,14.3,-9.0,nt,30.9,43.7,36.9
Cc1ccc(-n2nc3c(N4CCC(C(=O)NCCc5cccs5)CC4)nnc(C)c3c2C)cc1,59.8*,8.3,-13.9,-9.1,32.9,53.2,36.7
COc1ccc(C(=O)N2CCN(C)C(=O)[C@@H]2C)cc1OC1CCN(C(C)=O)CC1,13.9,11.6,11.9,5.4,5.2,2.3,nt
Cc1ccc(C(=O)Nc2nc3ccccc3[nH]2)cc1,70.5*,63.0*,-51.9*,63.4*,-8.9,32.2,63.5*
CCOC(=O)/C(C#N)=C/c1cccc(F)c1,1.3,11.0,3.7,-1.9,-10.5,3.2,nt
COc1cccc(COC(=O)C2CCN(S(=O)(=O)c3ccc(C)cc3)CC2)c1OC,20.2,18.7,-6.8,-6.5,-1.9,-1.1,nt
CCCC1=C(C(=O)OCC)C(c2c(C)nn(-c3ccccc3)c2Cl)C(C#N)=C(N)O1 (stereo unspecified),26.1,18.3,-26.1,7.0,5.5,6.4,nt
O=C(c1ccc2ccccc2n1)N1CCN(S(=O)(=O)c2ccccc2)CC1,18.6,11.3,0.9,-2.3,5.4,11.9,nt
CCCSCCCNC(=O)Cn1nc(CC)n2c(cc3c(OC)cccc32)c1=O,54.0*,20.8,-6.5,3.1,-0.9,0.0,18.3
Cc1noc(C)c1S(=O)(=O)Nc1ccc2c(c1)C(=O)N([C@H](C)CO)C[C@H](C)[C@@H](CN(C)Cc1ccc(C(=O)O)cc1)O2,2.8,7.6,5.0,-2.5,5.6,4.1,nt
Cc1ccc2c(CN3CCN(S(=O)(=O)/C=C/c4ccccc4)CC3)cc(=O)oc2c1,16.4,15.3,9.1,4.7,2.7,-23.9,nt
SMILES,Peg3 prom inh-1,HIF-2a inh,KKLEB cytotox,EBV LMP1 NFkB,CF NFkB block,Shn3 inh set2,Peg3 prom inh-2
C=CCn1c(SCC(=O)c2c(N)n(C)c(=O)n(C)c2=O)nnc1-c1ccccc1F,15.7,6.4,-12.0,-2.7,-10.3,1.6,nt
O=C(Nc1ccccc1)c1nc[nH]c1C(=O)NCCCCCCNC(=O)c1[nH]cnc1C(=O)Nc1ccccc1,61.6*,4.7,-7.6,-13.2,7.4,5.2,56.8*
O=C(COC(=O)c1ccccc1F)NC(=O)NC1CCCC1,-10.8,-8.2,-3.3,-3.7,12.7,-13.4,nt
COC(=O)c1ccccc1NC(=O)CCn1c(=O)oc2ccccc21,-26.8,-23.0,5.5,-4.1,-9.9,1.3,nt
CC(CCc1ccccc1)NCC(O)c1ccc(O)c(C(N)=O)c1 (stereo unspecified),8.7,-11.8,4.4,4.1,-28.6,3.8,nt
COc1ccc(-n2nc(C(=O)Nc3ccc(OC)c(OC)c3)c3c4ccccc4n(C)c3c2=O)cc1,61.6*,6.0,-59.7*,6.1,64.3*,14.2,14.4
Cc1ccc(C(=O)Nc2ccc3c(c2)OCO3)cc1,-40.5,-80.8,-3.4,6.4,-5.9,6.0,nt
C/C(=N\N=C(N)N)c1ccc(Cl)c(Cl)c1,105.2*,4.7,-13.1,2.5,4.3,1.1,82.5*
COc1ccccc1CNCC(O)Cn1c2ccccc2c2ccccc21 (stereo unspecified),110.8*,23.3,-17.6,-16.9,25.2,28.2,97.4*
CCCc1nc(SCC(=O)N2CCCc3ccccc32)c2c(=O)n(C)c(=O)n(C)c2n1,53.3*,15.5,17.2,-0.7,8.9,29.0,46.4*
O=C(c1cc(-c2ccc(F)cc2)no1)N1CCN(Cc2ccc3c(c2)OCO3)CC1,8.3,-6.6,6.0,-2.0,-15.7,3.2,nt
C=CC(=O)N=c1sc2ccccc2n1-c1ccccc1,97.7*,-37.6,-33.3,-12.4,56.8*,9.6,nt
O=C(COC(=O)/C=C/c1cccc(Br)c1)NC1CCCCCC1,4.5,9.0,10.6,4.7,-20.8,11.3,nt
CCOC(=O)c1c(C)n(-c2ccc(OC)cc2)c2ccc(O)c(CN(C)C)c12,55.0*,23.8,-11.4,-4.3,17.3,-15.0,29.9
CN1c2ccccc2N(C)C1(C)c1ccccc1,-6.5,-1.5,-4.9,-8.3,6.9,79.8,nt
CN(C)c1ccc(/C=C/c2ccc3ccccc3n2)cc1,88.5*,76.1*,-79.7*,75.6*,-30.2,88.3*,67.9*
Cc1ccc(NC(=O)N2CCc3ccccc32)cc1,-108.0,-95.9,-12.9,-15.8,-1.1,-6.7,nt
CCC(=O)NC(c1ccc(C)cc1)c1ccc2cccnc2c1O (stereo unspecified),60.5*,15.6,-2.1,?,1.7,89.8*,68.5*
CC1(c2ccc(OC(F)F)cc2)NC(=O)N(CC(=O)Nc2ccc(Cl)cc2F)C1=O (stereo unspecified),24.7,-31.9,1.2,-7.7,-18.3,0.1,nt
CCOc1ccc2[nH]c3c(NCCc4ccc(OC)c(OC)c4)ncnc3c2c1,66.1*,20.2,-17.0,33.4,-2.8,46.3,65.5*
